Screens as filed in PubChem BioAssay.
MITF act = increases MITF-driven TRPM1 promoter luciferase signal; SK-MEL-5 TRPM1-promoter luciferase, 24 h; % of positive control, neutral wells = 0; activation, % at 12.5 µM; hit rate 0.75% among 300,000; AID 588334;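 active = mean activation of at least 80% with every replicate also reaching 80%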;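 note: 0% = neutral control wells and 100% = parthenolide positive control wells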
EBV LMP1 NFkB = inhibitors of Epstein-Barr LMP1-induced NF-kappaB reporter; LMP1-induced NF-kappaB luciferase reporter cells, luminescence; inhibition, % at 12.5 µM; hit rate 0.69% among 350,000; AID 504558; in the data active = inhibition above about 41%;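 note: 0% = neutral control wells and 100% = reference inhibitor control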
TROY NFkB inh = blocks TROY-dependent signaling in reporter cells. Q293 LMP1-TROYcd NF-kB luciferase reporter, 4 h. inhibition, % at 10 µM. hit rate 0.98% among 360,000. AID 1347056;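 active = compounds whose plate-normalised and pattern-corrected inhibition of the luciferase reporter signal at the single screening dose is 50% or more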
TWEAK-Fn14 inh = blocks TWEAK-Fn14 interaction in a reporter cell assay. TWEAK-stimulated Fn14 reporter cells, luciferase luminescence, 8 h. inhibition, % at 10 µM. hit rate 2% among 360,000. AID 1159606; in the data active = inhibition above about 50%
MITF TRPM1 inh = inhibitors of MITF-driven TRPM1 promoter in melanoma cells | SK-MEL-5 TRPM1 promoter luciferase, 24 h | AID 488899 | inhibition, % at 12.5 µM | hit rate 0.83% among 330,000;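 active = mean inhibition across replicates of 60% or more, whatever share of single replicates reaches that level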
LGR2 inh = inhibitors of bursicon-induced Drosophila LGR2 receptor cAMP signaling; HEK293 LGR2, CRE-luciferase, bursicon-stimulated, 4 h; hit rate 0.35% among 380,000; inhibition, % at 9.99 µM;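 active = drop in luminescence signal, shown as inhibition above about 50% in the replicate tests, limit read from the data, passing the limit was not always enough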;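 note: agonist challenge used bursicon conditioned medium at about half maximal strength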
Active calls of the source: *; ? = inconclusive; . = not tested or not shown. In the library only some 3% were active in any assay of this set; here they are far more common.

SMILES	MITF act	EBV LMP1 NFkB	TROY NFkB inh	TWEAK-Fn14 inh	MITF TRPM1 inh	LGR2 inh
NCC[C@@H]1CC[C@@H](NS(=O)(=O)Cc2ccccc2)[C@H](CO)O1	.	.	.	.	.	11.4
Cc1ccccc1C(=O)NCCCCc1ccccc1	3.3	6.6	-0.8	-2.5	-2.9	8.1
COc1ncccc1-c1nnn(-c2ccc(Cl)c(Cl)c2)n1	102.2*	-26.6	-43.7	-58.1	-101.7	-72.9
Cc1cc2c(cc1C)CSC(c1ccc3ccccc3c1O)SC2	.	13.5	11.2	-10.5	4.2	.
Cn1cc(Br)c(C(=O)Nc2sc3c(c2C(N)=O)CCCC3)n1	85.1*	-14.4	-26.1	-36.1	-85.1	-27.9
O=C1C(=O)c2cccnc2-c2ncccc21	.	.	65.8*	103.5*	.	100.2*
CCN(CC)c1nc(Oc2ccc(C(=O)OC)cc2)nc(N2CCOCC2)n1	0.1	52.4*	16.8	-6.7	9.2	0.8
O=C(CNC(=O)c1ccccc1Cl)c1ccccc1	35.2	-24.3	-32.6	-15.9	-37.5	-28.1
CCN(CC)c1ccc(-c2nc3cnccc3n2C)cc1	85.4*	-27.4	-17.1	-44.6	-91.0	.
O=C(NCCCO)c1nc2ccccc2s1	-0.9	-6.8	0.7	3.5	4.4	.
C=CC[C@H](CC(=O)N(CCO)Cc1ccccc1)C(=O)N[C@H](COC(=O)[C@@H](CC=C)Cc1ccc(F)cc1)Cc1c[nH]c2ccccc12	-1.9	2.8	40.1	60.2*	2.7	.
COC(=O)c1ccccc1OCCOc1ccccc1C(=O)OC	-12.4	-4.3	1.8	10.9	10.9	.
O=C(COC(=O)COc1ccc(Cl)cc1Cl)NC1CCCCCC1	-6.4	6.7	-14.3	-6.9	7.7	0.4
COC(=O)C1=C(C)N(Cc2ccccc2)C(=NCC(C)C)N[C@H]1c1cccc(C(F)(F)F)c1	-95.4	-3.7	1.2	-36.9	96.2*	.
C[C@@H]1CN([C@@H](C)CO)C(=O)Cc2cc(NC(=O)Cc3ccccc3)ccc2O[C@@H]1CN(C)C	.	.	.	.	.	-34.6
CC(C)C#Cc1ccc2c(c1)O[C@@H](CN(C)S(C)(=O)=O)[C@H](C)CN([C@@H](C)CO)S2(=O)=O	.	.	.	.	.	-5.1
CCOC(=O)c1nnc(-c2ccc(C)cc2)nc1Sc1cccc(Cl)c1	-3.0	3.4	-21.8	-10.5	2.4	.
C#CCNC(=O)/C=C/c1ccc(C)cc1	91.4*	-12.8	-47.1	-2.6	-88.2	-69.3
COc1ccccc1Nc1nc2ccccc2n1C	92.2*	-28.6	-51.6	5.6	-91.1	-44.3
Cc1csc(N/N=C/c2ccccc2F)n1	49.3	86.9*	10.4	22.0	-50.5	-19.6
Cc1ccc(CS(=O)(=O)c2ccc(C(=O)N3CCCCC3)cc2[N+](=O)[O-])cc1	-5.5	5.3	19.5	24.0	10.2	8.1
COc1ccccc1-c1ccc([C@@H]2[C@@H](CO)N3CCCCN(S(=O)(=O)c4cn(C)cn4)C[C@@H]23)cc1	.	.	.	.	.	3.8
CCOC(=O)C1=C(C)N=C2c3ccccc3C(=O)C2C1c1ccc(Cl)cc1 (centres undefined)	6.0	-4.4	-1.2	6.2	-5.3	.
CC1CCN(c2ccc3c(c2)S(=O)(=O)c2ccccc2C3=O)CC1	85.6*	-33.0	-11.3	-1.8	-88.1	-20.3
O=C(CN1C(=O)c2ccccc2S1(=O)=O)c1ccccc1Cl	-76.4	67.3*	84.6*	101.9*	77.6*	96.3*
SMILES	MITF act	EBV LMP1 NFkB	TROY NFkB inh	TWEAK-Fn14 inh	MITF TRPM1 inh	LGR2 inh
Cn1c(=O)[nH]c2nnc(-c3ccc(Cl)c(Cl)c3)nc2c1=O	-9.8	11.6	3.9	56.7*	6.2	35.9
Cc1nn(-c2ccc(Cl)cc2)c(Cl)c1/C=C(\C#N)C(N)=O	-17.7	-17.2	-3.9	8.1	18.0	3.9
Cc1nn(-c2ccccc2)c(Cl)c1/C=N/NC(=O)c1[nH]ncc1Br	?	-11.2	27.6	52.6*	-134.9	17.2
O=C(c1cc(COc2ccc(F)cc2Cl)on1)N1CC2C[C@@H]3CC1C[C@H](C2)C3	37.6	-20.2	-14.6	-16.6	-43.4	-101.9
Cc1ccc(NC(=O)C[n+]2ccn(C3=C([O-])c4ccccc4C3=O)c2)cc1	-15.0	-4.2	-3.3	-1.8	18.2	18.5
CCCN1C/C(=C/c2ccc3c(c2)OCO3)C(=O)/C(=C/c2ccc3c(c2)OCO3)C1	-83.6	-59.5	-9.2	19.0	84.1*	-14.0
O=C(O)c1cc(N/N=C/C(Cl)=C/c2ccccc2)ccc1Cl	-58.2	-9.7	-79.7	8.2	?	73.3*
CCc1ccc(NC(=O)c2n[nH]c(=O)c3ccccc23)cc1	107.1*	-22.3	-25.6	-21.8	-108.6	-39.4
COc1ccc2nc(C)cc(N/N=C/c3ccc(F)cc3)c2c1	.	-6.6	-70.3	-347.0	85.5*	69.2*
C[C@@H]1CN([C@H](C)CO)C(=O)c2cc(NC(=O)c3ccccc3)ccc2O[C@@H](C)CCCCO[C@@H]1CN(C)C(=O)c1ccncc1	.	.	.	.	.	-1.3
COc1ccc(S(=O)(=O)Nc2ccc3c(c2)C(=O)N([C@H](C)CO)C[C@@H](C)[C@H](CN(C)C(=O)Cc2ccccc2)OCCCC[C@H](C)O3)cc1	.	.	.	.	.	-0.5
COC(=O)Cc1ccc(NC(=S)N2CCCC(CO)C2)cc1 (centres undefined)	2.7	21.0	-43.1	-3.5	-3.9	28.7
CC(C)c1nnc(NC(=O)CC(=O)Nc2ccccc2C(=O)O)s1	-24.4	31.3	27.9	82.7*	31.6	.
O=C(c1cc(COc2ccc3c(c2)CCCC3)on1)N1CCCC1	123.9*	73.1*	-75.5	-13.3	-112.9	-42.0
CCC[C@@H](CN[C@@H](CNC)C(C)C)NCCCCc1ccccc1	-86.6	-2.4	-14.4	-3.5	89.7*	12.4
CCOc1ccc(NC(=S)NNc2ccnc3cc(Cl)ccc23)cc1	-26.3	6.0	-6.4	18.6	25.8	-0.2
Cc1ccc(-c2ccc3c(c2)O[C@@H](CN(C)C(=O)CN(C)C)[C@H](C)CN([C@@H](C)CO)S3(=O)=O)cc1	.	.	.	.	.	-2.6
CC(C(Sc1ccccc1N)c1ccccc1)[N+](=O)[O-] (centres undefined)	.	4.9	55.0*	-25.1	71.0*	.
O=C(Nc1nc2ccccc2s1)C1CCN(S(=O)(=O)c2cc([N+](=O)[O-])ccc2Cl)CC1	-49.6	-0.3	36.1	83.7*	52.8	-19.5
CC(=O)Nc1cccc(C(=O)/C=C/c2ccc(Br)cc2)c1	-38.3	4.1	24.7	66.7*	39.1	60.2*
CCn1c(C)cc(/C=C2/NC(=O)N(c3ccccc3)C2=O)c1C	65.9	4.9	74.5*	73.7*	-60.8	1.3
CCN1[C@@H]2c3ccc(-c4ccccc4OC)c(=O)n3C[C@@H]2[C@@H](CO)[C@@H]1C(=O)NCc1ccc(F)cc1	.	.	.	.	.	-11.0
COC(=O)C1CCCCN1C(=O)c1ccc2oc(C(C)C)nc2c1 (centres undefined)	11.6	-6.0	-34.9	-20.1	-8.9	-26.3
COCC#Cc1cnc2c(c1)C(=O)N([C@@H](C)CO)C[C@@H](C)[C@@H](CN(C)Cc1ccc3c(c1)OCO3)O2	.	.	.	.	.	-6.0
Cc1cccc(-c2ccc([C@@H]3[C@@H](CO)N4C(=O)CN(C(=O)NC5CCCCC5)C[C@@H]34)cc2)c1	.	.	.	.	.	9.2
COc1ccc(CCNc2ncnc3c2oc2ccccc23)cc1OC	-5.8	13.8	57.3*	90.9*	3.0	18.7
COc1ccc(S(=O)(=O)N(C)C[C@H]2Oc3c(NC(=O)C4CC4)cccc3C(=O)N([C@@H](C)CO)C[C@H]2C)cc1	.	.	.	.	.	7.1
CN(C)C(=O)c1cccc(-c2ccc3c(c2)[C@@H]2[C@@H](CCN2C(=O)Nc2ccc(F)cc2)[C@H](CO)N3C)c1	.	.	.	.	.	2.3
